GALK inhibitor: galactokinase (human) inhibition; Potency, µM (highest dose often 57.5 µM), for inactives: at the highest dose activity change, negative = inhibition, actives largely listed as inhibitors; Purified GALK, Kinase-Glo residual ATP luminescence; P51570; actives 0.007% (n = 270,000); note: potency is the fitted concentration of half-maximal effect; % is set by controls: 0 for no effect and ±100 for the full control effect
Target sequence (P51570 whole entry, looked up): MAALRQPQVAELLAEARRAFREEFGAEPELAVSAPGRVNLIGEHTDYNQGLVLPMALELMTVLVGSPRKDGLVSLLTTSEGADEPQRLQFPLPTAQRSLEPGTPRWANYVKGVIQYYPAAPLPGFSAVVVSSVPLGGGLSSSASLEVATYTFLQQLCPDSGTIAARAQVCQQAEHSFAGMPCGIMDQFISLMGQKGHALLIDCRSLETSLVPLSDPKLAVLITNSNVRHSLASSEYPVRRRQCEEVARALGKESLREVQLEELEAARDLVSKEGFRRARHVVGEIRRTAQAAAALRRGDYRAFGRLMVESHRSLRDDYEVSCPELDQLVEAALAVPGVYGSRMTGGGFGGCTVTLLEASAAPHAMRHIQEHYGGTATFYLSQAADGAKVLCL
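GALK at 5 nM final was combined with compound, 35 uM ATP and 100 uM galactose in HEPES pH8.0 with MgCl2 and DTT. The reaction ran one hour at room temperature before luminescent ATP detection.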
D1 ag: human D1 receptor agonism | P21728 | HEK293 T-REx D1 cells, calcium flux, agonist mode | activation, % at 2 µM | actives 1% (n = 360,000); in the data active = activation above about 30%; note: 0% is about no effect
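Tetracycline-induced HEK293 TREx D1 cells, force-coupled to calcium signalling, were dye-loaded with a no-wash calcium kit. Compound was pin-added after a 10 s baseline. Fluorescence was read kinetically at 1 cycle/s for 180 s, with calcium rises flagged as agonism.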
Eya2 inh: inhibitors of human Eya2 phosphatase activity. O00167. recombinant Eya2, OMFP fluorescence dephosphorylation (OMFP is methylfluorescein phosphate). Potency, µM (highest dose often 76.9 µM), without a hit: at the top dose activity, negative = inhibition, usual class: inhibitors. actives 0.006% (n = 330,000); note: potency is the fitted concentration of half-maximal effect; % is set by controls: 0 for no effect and ±100 for the full control effect
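Eya2 (0.2 uM) preincubated 10 min at ambient with compound, then OMFP substrate added at 50 uM; 10 min reaction in 50 mM HEPES pH 7.5, 50 mM NaCl, 5 uM MgCl2, 0.05% BSA, 1 mM DTT. Fluorescence read at Ex 485/Em 525 nm.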
USP2a inh: blocks human ubiquitin-specific protease USP2a; Potency, µM (top dose mostly 38.3 µM), without a hit: at the highest dose activity change, negative = inhibition, hits mostly inhibitors; USP2 core, Ub-CHOP2 coupled fluorogenic reporter, 485/531; actives 0.01% (n = 330,000); O75604; AID 463254;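 note: potency is the fitted concentration of half-maximal effect; plate controls were DMSO wells for no effect and full inhibition by NEM control for full effect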
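Cell-free coupled assay: 10nM USP2 core preincubated 30min RT with compound in Tris-HCl pH 8.0/CaCl2/CHAPS buffer, then 25nM Ub-CHOP2 and 25nM reporter substrate; fluorescence (Ex 485/Em 531) read after 60min RT, normalized to NEM inhibition, concentration-response curves fitted.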
D1 PAM: enhances dopamine response at the human D1 receptor; P21728; potentiation, % at 10 µM; AID 504651; HEK293 TREx D1 cells, calcium flux, dopamine EC20 potentiation; actives 0.036% (n = 360,000); in the data active = potentiation above about 30%; note: 0% is about no effect
D1 antagonist: antagonists of human D1 dopamine receptor; actives 3.2% (n = 360,000); activity change, negative = inhibition, % at 10 µM; P21728; HEK293 TREx D1 cells, calcium flux, dopamine EC80; active compounds read low; in the data active = activity change below about -30%; note: % is set by controls: 0 for no effect and ±100 for the full control effect
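Calcium flux readout: force-coupled, inducible Hek293 Trex D1 line, cells induced overnight at 30 C with tetracycline, dye-loaded 30–90 min at RT. Antagonism scored against EC80 dopamine challenge given 180 s after compound.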
The depositor's hits bear a star; ? = inconclusive; nt = no result shown. Rows were chosen to be rich in hits. Some 3.9% of all compounds tested hit in one or more screens of this group. Unless noted, calls come from the whole dose curve; as a rule, active = well fitted inhibition curve with a large enough effect; inconclusive = small, poorly fitted or top-dose-only effect, or effect the other way; inactive = flat fitted curve, though single readings scatter.

SMILES | GALK inhibitor | D1 ag | Eya2 inh | USP2a inh | D1 PAM | D1 antagonist
CCOC(=O)c1cc(OC(=O)c2cc(OC)cc(OC)c2)n(-c2ccccc2)n1 | nt | -2 | nt | nt | -1 | -4
CC(=O)c1cccc(Nc2cc(C)nc3c(C)cccc23)c1 | 1% | 0 | -15% | -1% | -5 | -66*
CC(=O)c1cccc(NC(=O)CCC(=O)c2ccc(F)cc2)c1 | 1% | 4 | ? | -1% | 0 | 0
COc1ccc(S(=O)(=O)NNC(=O)c2ccccc2-n2cccc2)cc1 | 2% | 1 | 11% | -1% | -5 | -61*
Cc1ccc(OCc2cc(C(=O)NCc3cn4ccccc4n3)no2)cc1C | 5% | 16 | 4% | 0% | 1 | -20
O=C(Nc1ccc(Cl)cc1)Nc1ccc(N2CCOCC2)cc1 | 0% | 9 | -1% | 2% | -4 | -16
CCOC(=O)C1CCCN(C2=NC(=O)/C(=C/c3ccc(N(C)C)cc3)S2)C1 (configuration not stated) | -1% | 60* | 28% | 29% | -7 | 3
O=C(CSCc1cnn(-c2ccccc2)c1-n1cccc1)NCc1cccc(Cl)c1 | nt | 4 | nt | nt | -1 | 4
Cc1ccc(NC(=O)C2CCCN(S(=O)(=O)c3cccc4nsnc34)C2)cc1C (configuration not stated) | nt | 5 | nt | nt | 2 | -15
O=C1C=CC(=O)N1c1cccc(-c2ccccc2)c1 | -2% | 5 | -2% | 0% | -10 | -43*
CC1(C)CC(=O)C(N=Nc2ccc(Cl)cc2)=C(O)C1 | 0% | 2 | -6% | 4% | -3 | 5
Cc1ccc(-c2onc(C)c2C)cc1S(=O)(=O)NCc1ccc(N(C)C)cc1 | nt | 4 | nt | nt | -5 | -32*
N#CCCn1nc(-c2ccc([N+](=O)[O-])cc2)cc1Nc1ccccc1NC(=O)C(F)(F)F | 0% | 31* | 1% | 4% | -8 | -27
CC1CC(C)CN(CCCNC(=O)c2ccc3c(c2)N(Cc2ccccc2)C(=O)c2ccccc2S3=O)C1 (configuration not stated) | -1% | 80* | 1% | 0% | -6 | 3
Cc1ccc(NC(=O)c2cc(S(=O)(=O)N3CCc4ccccc43)cn2C)cc1 | nt | 1 | -6% | 0% | -4 | -5
COc1ccc(NC(=O)CN2CCN(Cc3ccc(F)cc3)S2(=O)=O)cc1Cl | nt | 8 | nt | nt | -4 | -1
COc1cccc(CNC(=O)c2ccc(Cl)c(NC3=NC4CS(=O)(=O)CC4S3)c2)c1 (configuration not stated) | 1% | 1 | -2% | 1% | 3 | -90*
C1=C(c2ccccc2)CCN(c2ncnc3nc[nH]c23)C1 | -3% | 2 | 5% | -1% | -10 | -66*
CCN1CCN(CCCOc2ccc(-c3ccccc3)cc2)CC1 | 0% | 50* | -4% | 1% | -9 | -34*
CCCOc1cccc(NC(=O)c2c(-c3ccccc3Cl)noc2C)c1 | nt | 2 | nt | nt | -5 | 0
CC(NC(=O)/C(C#N)=C/c1ccc(C(=O)O)cc1)c1ccccc1 (configuration not stated) | 0% | 14 | 8% | 1% | -3 | 5
COc1ccc(OCc2cc(C(=O)N3CCC(c4ccccc4)CC3)no2)c(Cl)c1 | 7% | 35* | 6% | -4% | -5 | -3
Cc1nn(-c2ccccc2)c(/N=C/c2ccc(O)cc2)c1-c1ccccc1 | 0% | 1 | -28% | 1% | -8 | -44*
CC(=O)N1CCN(C(=S)NC(=O)c2ccc(S(=O)(=O)N3CCOCC3)cc2)CC1 | 0% | 3 | 9% | 0% | -7 | -31*
CCN(CC)c1ccc(NC(=O)c2cc(CN3CCCC3)on2)c(C)c1 | nt | 6 | nt | nt | 4 | 16
SMILES | GALK inhibitor | D1 ag | Eya2 inh | USP2a inh | D1 PAM | D1 antagonist
COc1ccccc1Oc1cn[nH]c1-c1ccc(O)cc1O | nt | 2 | -2% | 4% | -6 | -32*
COc1ccc(NC(=O)C2=CC(c3ccc4c(c3)OCO4)=NS(=O)(=O)N2C)cc1 | nt | 1 | nt | nt | -2 | -14
COc1cccc(NC(=O)CN(C)C(=O)c2ccc(-n3cncn3)c([N+](=O)[O-])c2)c1 | nt | 2 | 0% | 0% | -6 | 6
Cc1oc2ncn(C)c(=O)c2c1C(=O)N1CCN(c2ccccc2)CC1 | nt | 0 | nt | nt | -2 | 14
CN1CCN(C(=O)CSc2nnc(COc3ccc(Cl)cc3)o2)CC1 | 1% | 16 | 17% | 0% | nt | -37*
Cc1ccc(C(=O)CSc2nnc(-c3ccco3)n2C)cc1 | 5% | 1 | 4% | 3% | 2 | 0
OC(CNCCc1ccc(C(F)(F)F)cc1)COc1cccc2ccccc12 (configuration not stated) | 2% | 42* | -16% | -10% | 6 | 12
Cc1cccn2c(=O)cc(COc3ccc(NC(=O)C(C)Oc4ccccc4)cc3)nc12 (configuration not stated) | nt | 1 | nt | nt | -3 | -49*
O=C(c1cccc(S(=O)(=O)N2CCc3ccccc32)c1)N1CCc2ccccc2C1 | nt | 11 | 2% | 1% | nt | -82*
Cc1cc(-n2c(C)nc3ccccc3c2=O)ccc1NC(=O)c1cccc([N+](=O)[O-])c1C | nt | 5 | nt | nt | -1 | nt
COc1ccc(CCNC(=S)NC(=O)c2ccccc2)cc1C | 4% | 6 | -3% | -1% | -7 | -33*
COc1ccc(C(=O)N2CC3(C)CC2CC(C)(C)C3)cc1 (configuration not stated) | 3% | 1 | nt | nt | -6 | -32*
COc1ccc(C)cc1Nc1n[n+](-c2ccccc2)c(-c2c(OC)ccc3ccccc23)s1 | nt | 46* | 4% | -1% | -13 | -91*
CCOC(=O)C(NC(=O)CC(C)C)(Nc1sc(C)c(CC)c1C#N)C(F)(F)F (configuration not stated) | 1% | 2 | -7% | 2% | -11 | -83*
O=C(C1CC(=O)N(C2CCCC2)C1)N1CCC(Cc2ccccc2)CC1 (configuration not stated) | -3% | 7 | -6% | 1% | -14 | -38*
CC1Cc2ccccc2N1C(=O)CN1C(=O)NC(C)(c2ccc3c(c2)OCCO3)C1=O (configuration not stated) | -3% | 38* | 16% | -3% | 5 | 12
Cn1c(C(=O)NCc2ccccc2F)cc2oc3ccccc3c21 | nt | 3 | nt | nt | -8 | -57*
O=C(CN1C(=O)NC2(CCCC2)C1=O)Nc1cc(Cl)ccc1N1CCCCC1 | -6% | 42* | -1% | 1% | 0 | 2
CCN(CC)c1ccc(NC(=O)Cn2c3ncccc3c(=O)n2-c2ccccc2)c(C)c1 | nt | 1 | nt | nt | -3 | 1
CSc1nc2sc3c(c2c(=O)n1-c1ccc(C)cc1)CCCC3 | nt | 0 | nt | nt | 2 | 1
CN=c1scc(C)n1/N=C/c1ccc(O)cc1 | -1% | 3 | -10% | 2% | -3 | -2
O=C(Nc1ccc(Cl)cc1C(F)(F)F)c1cc(S(=O)(=O)NCc2ccccc2)ccc1F | nt | 1 | nt | nt | -1 | 11
COc1ccccc1Oc1nnnn1-c1ccc(C(N)=O)cc1 | 0% | 1 | 11% | -1% | 3 | -11
CCCCN(CCCNC(=O)c1cc(Nc2ccc(OC)c(OC)c2)nc2ccccc12)c1ccccc1 | nt | 0 | nt | nt | -1 | -9
